{
  "source": "paper PMC5700166",
  "data": [
    {"molecular_target": "T1, GST-Dm-Relish (Drosophila melanogaster, UniProt Q94527 99-473)", "T1 sequence": "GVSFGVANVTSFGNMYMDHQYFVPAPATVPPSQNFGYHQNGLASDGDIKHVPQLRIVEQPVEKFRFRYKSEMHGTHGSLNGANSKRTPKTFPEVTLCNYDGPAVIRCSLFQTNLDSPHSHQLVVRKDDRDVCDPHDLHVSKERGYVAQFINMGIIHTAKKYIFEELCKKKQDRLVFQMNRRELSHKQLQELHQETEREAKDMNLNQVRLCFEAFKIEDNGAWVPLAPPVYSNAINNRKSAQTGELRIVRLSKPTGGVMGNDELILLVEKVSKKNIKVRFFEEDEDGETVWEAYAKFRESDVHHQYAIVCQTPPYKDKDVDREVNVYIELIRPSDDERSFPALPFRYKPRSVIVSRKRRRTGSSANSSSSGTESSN", "test": "protein-binding microarray (PBM); PBM: ~300 nM protein, 6 mM HEPES pH 7.8, 80 mM KCl, 0.5 mM EDTA, 0.5 mM EGTA, 6% glycerol, 35 ng/ul poly-dIdC, 1% milk, 1 h, room temperature; Ap Aiptasia and Nv Nematostella (sea anemones) / Co Capsaspora / Aq Amphimedon (sponge) / Dm Drosophila / Hu human; RHD is the Rel homology domain; high values mean tight binding", "settings": "dsDNA, one strand shown", "units": {"binding signal": "z-score"}, "values": [
      {"sequence": "CCGATTAACATCAATAAAATCCCTGATGTTAATCGGGTCTTGATTCGCTTGACGCTGCTG", "binding signal": 6.47},
      {"sequence": "CCGATTAACATCAGAAACTCCCATGATGTTAATCGGGTCTTGATTCGCTTGACGCTGCTG", "binding signal": 3.38},
      {"sequence": "CCGATTAACATCAGGGACTTCCATGATGTTAATCGGGTCTTGATTCGCTTGACGCTGCTG", "binding signal": 6.69},
      {"sequence": "CCGATTAACATCAGGAAAGCACCTGATGTTAATCGGGTCTTGATTCGCTTGACGCTGCTG", "binding signal": 6.13},
      {"sequence": "CCGATTAACATCAAGGAAGTCCCTGATGTTAATCGGGTCTTGATTCGCTTGACGCTGCTG", "binding signal": 7.11},
      {"sequence": "CCGATTAACATCAGGGAAGGCCCTGATGTTAATCGGGTCTTGATTCGCTTGACGCTGCTG", "binding signal": 8.94},
      {"sequence": "CCGATTAACATCAGGAGAGCCCCTGATGTTAATCGGGTCTTGATTCGCTTGACGCTGCTG", "binding signal": 2.24},
      {"sequence": "CCGATTAACATCAAGGGACTTTCTGATGTTAATCGGGTCTTGATTCGCTTGACGCTGCTG", "binding signal": 7.3},
      {"sequence": "CCGATTAACATCAGGGAGGCCCCTGATGTTAATCGGGTCTTGATTCGCTTGACGCTGCTG", "binding signal": 6.28},
      {"sequence": "CCGATTAACATCAGGGGACTTCATGATGTTAATCGGGTCTTGATTCGCTTGACGCTGCTG", "binding signal": 6.09},
      {"sequence": "CCGATTAACATCAGGGACTTCACTGATGTTAATCGGGTCTTGATTCGCTTGACGCTGCTG", "binding signal": 7.9},
      {"sequence": "CCGATTAACATCAAAGAAGTCCCTGATGTTAATCGGGTCTTGATTCGCTTGACGCTGCTG", "binding signal": 5.18},
      {"sequence": "CCGATTAACATCAAAAAGCCCCTTGATGTTAATCGGGTCTTGATTCGCTTGACGCTGCTG", "binding signal": 8.7},
      {"sequence": "CCGATTAACATCAGAAATTACCCTGATGTTAATCGGGTCTTGATTCGCTTGACGCTGCTG", "binding signal": 4.39},
      {"sequence": "CCGATTAACATCAGGGCTCCCCATGATGTTAATCGGGTCTTGATTCGCTTGACGCTGCTG", "binding signal": 3.88},
      {"sequence": "CCGATTAACATCAAAAATGCCCCTGATGTTAATCGGGTCTTGATTCGCTTGACGCTGCTG", "binding signal": 5.68},
      {"sequence": "CCGATTAACATCAGGAAAGTCCCTGATGTTAATCGGGTCTTGATTCGCTTGACGCTGCTG", "binding signal": 8.43},
      {"sequence": "CCGATTAACATCACGGGATTACCTGATGTTAATCGGGTCTTGATTCGCTTGACGCTGCTG", "binding signal": 5.47},
      {"sequence": "CCGATTAACATCAGGGTTTCACCTGATGTTAATCGGGTCTTGATTCGCTTGACGCTGCTG", "binding signal": 5.71},
      {"sequence": "CCGATTAACATCAGAAAAATACCTGATGTTAATCGGGTCTTGATTCGCTTGACGCTGCTG", "binding signal": 4.9},
      {"sequence": "CCGATTAACATCACGGTAATTCCTGATGTTAATCGGGTCTTGATTCGCTTGACGCTGCTG", "binding signal": 5.3},
      {"sequence": "CCGATTAACATCAAAATACCCCTTGATGTTAATCGGGTCTTGATTCGCTTGACGCTGCTG", "binding signal": 5.65},
      {"sequence": "CCGATTAACATCAGGGACATCCCTGATGTTAATCGGGTCTTGATTCGCTTGACGCTGCTG", "binding signal": 7.71},
      {"sequence": "CCGATTAACATCACGGGATTTCGTGATGTTAATCGGGTCTTGATTCGCTTGACGCTGCTG", "binding signal": 3.68},
      {"sequence": "CCGATTAACATCAAACCTTCCCCTGATGTTAATCGGGTCTTGATTCGCTTGACGCTGCTG", "binding signal": 3.12},
      {"sequence": "CCGATTAACATCAGGCAAGCCCCTGATGTTAATCGGGTCTTGATTCGCTTGACGCTGCTG", "binding signal": 2.46},
      {"sequence": "CCGATTAACATCAGGGATTGCCCTGATGTTAATCGGGTCTTGATTCGCTTGACGCTGCTG", "binding signal": 5.25},
      {"sequence": "CCGATTAACATCAGGGAGTTCACTGATGTTAATCGGGTCTTGATTCGCTTGACGCTGCTG", "binding signal": 5.79},
      {"sequence": "CCGATTAACATCAGAAATACCCATGATGTTAATCGGGTCTTGATTCGCTTGACGCTGCTG", "binding signal": 3},
      {"sequence": "CCGATTAACATCAGGAAATCACCTGATGTTAATCGGGTCTTGATTCGCTTGACGCTGCTG", "binding signal": 7.51},
      {"sequence": "CCGATTAACATCAGGGTTTTTAGTGATGTTAATCGGGTCTTGATTCGCTTGACGCTGCTG", "binding signal": 2.9},
      {"sequence": "CCGATTAACATCAGGGGCTTCACTGATGTTAATCGGGTCTTGATTCGCTTGACGCTGCTG", "binding signal": 7.68},
      {"sequence": "CCGATTAACATCAAGGGGGGTTATGATGTTAATCGGGTCTTGATTCGCTTGACGCTGCTG", "binding signal": 7.12},
      {"sequence": "CCGATTAACATCAGGAAGCCCCATGATGTTAATCGGGTCTTGATTCGCTTGACGCTGCTG", "binding signal": 5.38},
      {"sequence": "CCGATTAACATCAGGAAATTACCTGATGTTAATCGGGTCTTGATTCGCTTGACGCTGCTG", "binding signal": 4.76},
      {"sequence": "CCGATTAACATCAAGGGAACCCCTGATGTTAATCGGGTCTTGATTCGCTTGACGCTGCTG", "binding signal": 9.38},
      {"sequence": "CCGATTAACATCAGATCCCCCCCTGATGTTAATCGGGTCTTGATTCGCTTGACGCTGCTG", "binding signal": 5.21},
      {"sequence": "CCGATTAACATCAGAGAAGCCCCTGATGTTAATCGGGTCTTGATTCGCTTGACGCTGCTG", "binding signal": 3.44},
      {"sequence": "CCGATTAACATCAGGAGAGTCCCTGATGTTAATCGGGTCTTGATTCGCTTGACGCTGCTG", "binding signal": 3.65},
      {"sequence": "CCGATTAACATCAGGGAGGTACCTGATGTTAATCGGGTCTTGATTCGCTTGACGCTGCTG", "binding signal": 5.13}
    ]}
  ]
}
